Rows were chosen to be rich in hits. Some 2.4% of all compounds tested hit in one or more screens of this group.
TRAIL sens C8 = sensitizes caspase-8 expressing cells to TRAIL | NB7+C8 cells + TRAIL, ATPlite viability luminescence | inhibition (viability loss, TRAIL sensitization), % at 10 µM | 360,000 compounds, 1% hits;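 active means compounds causing at least 50% loss of cell viability in the single-dose screen, relative to plate controls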
STAT1 inh = inhibitors of IFN-gamma induced STAT1 signaling. inhibition, % at 5.5 µM. NIH 3T3 STAT1-luciferase reporter, luminescence. 200,000 compounds, 0.35% hits;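 active means inhibition above a set limit, the mean inhibition across all tested compounds plus 3 SD, cut at about 34% in these data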
HSF1 inh = HSF1 inhibition. NIH3T3-HGL HSE-luciferase, MG132-induced, luminescence 8 h; stronger effect = lower value. activity change, negative = inhibition, % at 7.5 µM (by protocol). 300,000 compounds, 0.77% hits. AID 2098;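 active means more than half of replicate wells show activity change below -50%, luminescence cut by over half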;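 further: luciferase reports HSF-1 transcriptional activity via heat shock element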
PPC-1+TRAIL kill = kills PPC-1 cancer cells in the presence of TRAIL; cell killing (% activity), % at 4 µM or 5 µM; 220,000 compounds, 0.41% hits; PPC-1 cells + TRAIL, ATPLite viability luminescence;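 active means cell killing above 50% in the first pass at 4 µM, then a duplicate retest at 5 µM averaging 50% or more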
HSP90 inh = blocks HSP90-mediated luciferase refolding in reticulocyte lysate; inhibition, % at 5.6 µM; 290,000 compounds, 0.91% hits; Rabbit reticulocyte lysate, luciferase refolding luminescence, 3 h;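 active means inhibition above the screen-wide mean plus 3 SD, computed separately per campaign, cut at about 16% in these data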;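 further: inhibitors lower the luminescence because luciferase stays unfolded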
STAT3 inh-1 = STAT3 signaling inhibition; U3A cells, IL-6 STAT3-luciferase reporter, luminescence; host cell line lacks STAT1; inhibition, % at 5.5 µM; 190,000 compounds, 0.89% hits; AID 862;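 active means inhibition above the mean inhibition across all screened compounds plus 3 SD, cut at about 44% in these data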
STAT3 inh-2 = STAT3 inhibition, confirmation assay | U3A cells, IL-6 STAT3 luciferase reporter, luminescence; cell line lacks STAT1 | inhibition, % at 5.7 µM | 1,200 compounds, 45% hits | shares compounds with STAT3 inh-1;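 active means inhibition above the hit cutoff computed for the primary STAT3 screen, cut at about 44% in these data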
NFkB inh 2 = inhibits NF-kappaB, counter-screen to STAT3 inhibitors. shares compounds with STAT3 inh-1. HEK293T NF-kB luciferase reporter, TNF-alpha induced. inhibition, % at 5.7 µM. 1,200 compounds, 36% hits. AID 1308;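 active means inhibition above the mean of solvent-only control wells plus 3 SD, cutoff set per campaign, cut at about 13% in these data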
STAT1 inh 2 = counter-screen for STAT3 inhibitors: STAT1 inhibition | shares compounds with STAT3 inh-1 | NIH 3T3 STAT1-luciferase reporter, IFN-gamma induced, luminescence | inhibition, % at 5.7 µM | 1,200 compounds, 27% hits | AID 1317;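 active means inhibition above the mean plus 3 SD of solvent-only control wells, limit set per screening run, cut at about 16% in these data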
A number is an active result; - = inactive; . = no result shown.

SMILES | TRAIL sens C8 | STAT1 inh | HSF1 inh | PPC-1+TRAIL kill | HSP90 inh | STAT3 inh-1 | STAT3 inh-2 | NFkB inh 2 | STAT1 inh 2
COc1ccc(CC(=O)Nc2cccc(-c3nnc(-c4cccc(C)c4)o3)c2)cc1OC | - | - | - | - | - | 44 | 62 | - | -
O=C(O)c1ccc(/C=C/c2nc3ccccc3c(=O)[nH]2)cc1 | - | . | - | . | - | . | . | . | .
CCOC(=O)C1CCN(C(c2cccnc2)c2c(NC(=O)c3ccco3)sc(C)c2C)CC1 (stereo not given) | - | - | - | - | - | 50 | 64 | 14 | -
CC1(C)CC(=O)C=C(NC2=CC3OC(c4ccccc4)OCC3OC2=O)C1 (stereo not given) | - | - | - | - | - | 45 | - | 23 | 18
COc1ccc(-c2coc3c(C(=O)Nc4cccc(NS(C)(=O)=O)c4)cccc23)c(C)c1 | - | . | . | . | . | . | . | . | .
Cc1ccc(C(=O)Nc2nnc(SCC(=O)N3CCCc4ccccc43)s2)cc1 | 97 | - | - | 95 | - | 62 | 71 | 56 | 49
CCOC(=O)N1CCC(N2C(=O)c3ccccc3C2Nc2cc(OC)c(OC)c(OC)c2)CC1 (stereo not given) | - | - | - | - | - | - | . | . | .
CC(=O)Nc1ccc(NC(=O)COC(=O)COc2ccc3ccccc3c2)cc1 | - | . | . | . | . | . | . | . | .
COc1ccccc1-c1cc(NC(C)=O)c2ncc(-c3cccc(C(C)=O)c3)n2c1 | - | . | . | . | . | . | . | . | .
O=C(N/N=C/c1cccnc1)c1ccccc1 | - | . | - | . | - | . | . | . | .
c1ccc2c(c1)OCC(CNc1ncnc3sccc13)O2 (stereo not given) | - | - | - | - | - | 84 | 87 | 32 | 20
CCCS(=O)(=O)NC(=O)C1(C)CCCN(C(=O)c2c(F)ccc(C)c2F)C1 (stereo not given) | - | . | . | . | . | . | . | . | .
COc1ccc(C)cc1S(=O)(=O)N1CCCC(C(=O)NCc2ccccn2)C1 (stereo not given) | - | . | - | . | - | . | . | . | .
O=C(CSCCO)Nc1ccc(C23CC4CC(CC(C4)C2)C3)cc1 | - | - | - | - | - | 43.9 | - | 22.3 | -
CSc1nc2c(cc1C#N)CCC2 | - | . | - | - | - | . | . | . | .
COc1ccc2nc(NC(=O)c3cc(C)oc3C)sc2c1 | - | - | - | - | - | - | . | . | .
O=C(Nc1ccncc1)c1ccc2c(c1)C(=O)N(C1CCCCC1)C2=O | - | - | - | - | - | 75.3 | 66.0 | - | -
Cc1cc(Br)cn2c(Cc3ccsc3)c(-c3ccco3)nc12 | - | . | . | . | . | . | . | . | .
C/C(Cn1nnc([N+](=O)[O-])n1)=N\NC(=O)c1ccc(O)cc1O | - | - | - | - | - | - | . | . | .
Cc1nn(C)c(C)c1CN(Cc1nc(CCC(C)C)no1)C(C)C | - | - | - | - | - | 76 | 78 | 27 | 20
Cc1ccc(-c2ccc(OCC(=O)N3CCOCC3)cc2)cc1 | - | - | - | - | - | - | . | . | .
COc1ccc(N(C(=O)c2ccco2)S(=O)(=O)c2cccc([N+](=O)[O-])c2)cc1 | - | - | - | - | - | - | . | . | .
CCN1CCN(C(=S)c2ccc(-c3ccccc3)cc2)CC1 | - | - | - | - | - | 47 | - | - | -
Cc1ccc(C)c(N=Nc2ccc(O)c3ncccc23)c1 | - | - | - | - | - | 46 | - | - | -
CCC(=O)Nc1nc(N)n(-c2ccccc2)n1 | - | - | - | - | - | - | . | . | .
SMILES | TRAIL sens C8 | STAT1 inh | HSF1 inh | PPC-1+TRAIL kill | HSP90 inh | STAT3 inh-1 | STAT3 inh-2 | NFkB inh 2 | STAT1 inh 2
N#C/C(=C\c1cccn1S(=O)(=O)c1cccc([N+](=O)[O-])c1)S(=O)(=O)c1ccc(F)cc1 | - | . | . | . | . | . | . | . | .
CC1CN(S(=O)(=O)c2ccc(C(=O)Nc3nc(-c4cc5ccccc5o4)cs3)cc2)CC(C)O1 (stereo not given) | - | - | - | - | - | - | . | . | .
Cc1sc2ncnc(NCCc3ccc(S(N)(=O)=O)cc3)c2c1C | - | - | -51 | - | - | 74 | 80 | 29 | 30
COCCN1C[C@@H](CO)O[C@@H](n2cnc3c(NC4CCCC4)ncnc32)C1 | - | . | . | . | . | . | . | . | .
O=C(Nc1cccnc1)c1sc2cccc(F)c2c1Cl | - | - | - | - | - | - | . | . | .
COc1cccc(-c2nnc(-c3ccco3)o2)c1 | - | - | - | - | - | - | . | . | .
CCn1cc([N+](=O)[O-])c(C(=O)Nc2nc(-c3ccc(C)cc3)c(C)s2)n1 | - | - | - | - | - | 56 | - | - | -
Clc1c(CSc2nc3ccccc3o2)nc2ccccn12 | - | - | - | - | - | 45 | - | - | -
COc1ccc2cc(-c3cc(C(=O)OCC(=O)Nc4c(C)n(C)n(-c5ccccc5)c4=O)c4ccccc4n3)ccc2c1 | 97 | - | - | 92 | - | 47 | 56 | - | -
Cc1nc(NCc2ccccn2)c2ccccc2n1 | - | - | - | - | - | 49 | - | - | -
Cc1cc(C)cc(NC(=O)c2ccc(CN3CCc4ccccc4C3)cc2)c1 | - | . | - | . | - | . | . | . | .
